Results from PubChem BioAssay AID686979 (National Center for Advancing Translational Sciences (NCATS), 2013).
In all, about 420,000 compounds went through this assay and about 50,000 (12%) were called active. Inconclusive results (about 26%) are left out. This is one part of a sample in which actives are shown more often than they occur. Calls follow the shape of the dose curve; as a rule, active = well fitted inhibition curve with a large enough effect; inconclusive = small, poorly fitted or top-dose-only effect; inactive = flat fitted curve, though single readings scatter.

Test: qHTS for Inhibitors of human tyrosyl-DNA phosphodiesterase 1 (TDP1): qHTS in cells in presence of CPT; also: nearly all actives have a fitted effect of over 55% in size
Conditions: chicken DT40 Tdp1-/-;hTDP1 cells + 20 nM CPT, ATP luminescence, 48 h; series mostly up to 46.2 µM; activity change, negative = growth inhibition: at the top concentration
Outline: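 Cell growth measured by CellTiter-Glo luminescence after a minimum 48 h, 37 C compound exposure with 20 nM CPT in Tdp1-knockout DT40 cells stably expressing hTDP1, seeded 400/well; qHTS titration format.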
% is scaled to controls: 0 for no effect and ±100 for the full control effect; potency is read from the fitted curve at half-maximal effect.

SMILES | activity change, negative = growth inhibition | Potency
CCN1C[C@]2(COC)C(O)C[C@H](OC)[C@@]34C5C[C@]6(O)C(OC)C(O)[C@](OC(C)=O)(C5C6OC(=O)c5ccccc5)C(C(OC)C23)C14 (some centres not stated) | -7.7% (inactive) | 
CCOP(=O)(OCC)C(NC(=O)NC)C(N)=O (configuration not stated) | 1.31% (inactive) | 
CN(C)S(=O)(=O)c1cc(C(=O)N2CCC(C(=O)O)(c3ccccc3)CC2)ccc1Cl | 7.77% (inactive) | 
CC1(C)Cc2c(C#N)c(N3CCNCC3)nc(-c3ccco3)c2CS1 |  | 18.4 µM (active)
COc1ccc(NC(=O)N2Cc3ccccc3-n3nncc3C2)cc1 | -22.9% (inactive) | 
C=CCN(CC=C)C(=O)Nc1ccc(OCC)cc1 | 12.3% (inactive) | 
COc1ccccc1N=Nc1c(O)[nH]c(=S)[nH]c1=O | -16.3% (inactive) | 
CNCC[C@H](Oc1ccc(C(F)(F)F)cc1)c1ccccc1 |  | 7.5 µM (active)
CN(C)CC1Oc2ccccc2OC1(O)c1ccccc1 (configuration not stated) |  | 2.06 µM (active)
CCOC(=O)C1=C(C)OC(N)=C(C(=O)OC)C12C(=O)Nc1ccc(Br)cc12 (configuration not stated) | -0.924% (inactive) | 
CCOC(=O)[C@]12Cc3ccccc3[C@H]1N(C1CCCCC1)C(=O)c1cc(OC)ccc12 |  | 2.91 µM (active)
O=C(O)/C=C/c1ccc2c(c1)OCO2 | -82.7% (inactive) | 
O=C1NC(=O)N(Cc2ccco2)C(=O)/C1=C\c1cccn1CCOc1ccccc1 | -17.9% (inactive) | 
Cc1cccc(-n2c(O)c(C=NC34CN5CN(CN(C5)C3)C4)c(=O)[nH]c2=O)c1 | 6.92% (inactive) | 
Cc1cc(C)cc(C(=O)N(CCc2ccccc2)C2=CC3CCC(C2)N3C)c1 (configuration not stated) |  | 20.6 µM (active)
O=C(Nc1cccc(OC(=O)N2CCCCC2)c1)N1CCOCC1 | -15.1% (inactive) | 
Fc1ccc(C(OCCN2CCN(C/C=C\c3ccccc3)CC2)c2ccc(F)cc2)cc1 |  | 5.31 µM (active)
C/C=C/CC1(CC)C(=O)NC(=S)NC1=O | 0.869% (inactive) | 
COc1ccc(-c2nn(CCC#N)cc2C(=O)Nc2ccc(C(C)=O)cc2)cc1 | -15.6% (inactive) | 
COC(=O)N(c1ccc(OC)cc1)P1(=S)OCCC(C)O1 (configuration not stated) |  | 14.6 µM (active)
CC(C)N(CC#CCC1(O)c2ccccc2-c2ccccc21)C(C)C | -13.8% (inactive) | 
CCCCCCCCCCCCn1ccc(=N)cc1 |  | 0.461 µM (active)
CCCCC(=O)N/N=C/c1c(O)n(CC)c(=S)n(CC)c1=O |  | 18.4 µM (active)

SMILES | activity change, negative = growth inhibition | Potency
CCOCCc1c(O)[nH]c(=S)[nH]c1=O | -0.279% (inactive) | 
c1cc2c(cc1CCNC1CCCCCC1)OCO2 | -19.6% (inactive) | 
Cc1cc(-c2ccc(N)c(C)c2)ccc1N | -21.4% (inactive) | 
CCOc1ccc(-c2cc(C)[n+](CCN(CC)CC)c(-c3ccc(OCC)cc3)c2)cc1 |  | 0.206 µM (active)
Nc1ccc(C(=O)N/N=C2/CN3CCC2CC3)cc1 | 1.97% (inactive) | 
CC(C)(c1ccc(OC[C@@H]2CO2)cc1)c1ccc(OC[C@H]2CO2)cc1 |  | 10.6 µM (active)
c1ccc2sc(N3CCNCC3)nc2c1 | 20.1% (inactive) | 
O=S(=O)(O)C(F)(F)C(F)(F)C(F)(F)C(F)(F)F | 13.6% [at 92.5 µM] (inactive) | 
ClC(Cl)(Cl)c1ccccc1 | -17.5% (inactive) | 
O=[N+]([O-])c1ccc(Cl)c(Cl)c1 | 8.09% (inactive) | 
CCOP(=O)(OCC)C(O)c1ccc(OC)cc1OC (configuration not stated) | 5.05% (inactive) | 
CC(=O)Nc1ccccc1C(=O)OCC(=O)c1cccc2ccccc12 | -14.8% (inactive) | 
CN1CCN(C(=S)SCC(=O)Nc2ccc(Cl)cc2C(=O)c2ccccc2)CC1 |  | 14.6 µM (active)
C[C@]12CCC3C(CC[C@H]4[C@H](O)[C@H](O)CC[C@]34C)C1CC[C@@H]2O (some centres not stated) | 2.04% (inactive) | 
CNC(=O)Nc1ccc(C(O)(C(=O)OC)C(F)(F)F)cc1 (configuration not stated) | 6.05% (inactive) | 
COc1ccc(NC(=O)c2cn(CCC#N)nc2-c2ccc([N+](=O)[O-])cc2)cc1 | 0.387% (inactive) | 
CN1C2CC3CC1C(O3)C2O (configuration not stated) | -2.66% (inactive) | 
CCN1CCN(C(=O)Cc2coc3cc(C)cc(C)c23)CC1 | -4.61% (inactive) | 
CC1CCCCN1Cc1cccnc1 (configuration not stated) | -3.72% (inactive) | 
Cc1ccc2c(c1)C1CN(C)CCC1N2C(=O)Cn1nnc(-c2ccccc2F)n1 (configuration not stated) | 7.4% (inactive) | 
COc1ccccc1NC(=O)N1C[C@@H]2C[C@@H](C1)c1cccc(=O)n1C2 | 1.17% (inactive) | 
COc1cc(C[C@H](C)N)c(OC)cc1Br | -28.4% [at 92.5 µM] (inactive) | 
O=c1c2ccccc2nc(/C=C/c2ccco2)n1-c1ccccc1O |  | 14.6 µM (active)

SMILES | activity change, negative = growth inhibition | Potency
CC(=O)N1CN2CN(C(C)=O)CC(C(=O)c3ccc(Br)cc3)(C2)C1 | 11.5% (inactive) | 
CN(C)c1nc(N(C)C)nc(N(C#N)CCCl)n1 | -12.5% (inactive) | 
CCN1CCN(Cc2cc(OC)c3c(c2)OCO3)CC1 | -11.6% (inactive) | 
COc1cc(Cl)ccc1Nc1ncc(C(=O)N2CCN(c3ccccc3OC)CC2)c2ccccc12 |  | 14.6 µM (active)
O=C(c1cc(S(=O)(=O)N2CCOCC2)ccc1F)N1CCC2(CC1)OCCO2 | -22% (inactive) | 
Cc1cccc(Cn2cccc(C(=O)Nc3ccc4c(c3)OCCO4)c2=O)c1 |  | 9.2 µM (active)
CCCCn1c(O)c(C(CC)=NCc2ccco2)c(=O)[nH]c1=O | -6.03% (inactive) | 
Cc1ccc(C)c(NC2=NCCCS2)c1 | -1.13% (inactive) | 
CCOC(=O)CC(SP1(=S)OCC2(CCCCO2)C(C2CCCCO2)O1)C(=O)OCC (configuration not stated) | -21.8% (inactive) | 
CCN(N=Nc1nonc1OC)c1nonc1OC | 7.39% (inactive) | 
C=CC12CN(C)[C@@H]3C4CO[C@H](C[C@H]41)[C@]1(C(=O)Nc4ccccc41)[C@@H]32 (some centres not stated) | 8.01% (inactive) | 
COC(=O)CN1C(=O)C2(C(C(=O)OC)=C(N)Oc3ccccc32)C2=C1CC(C)(C)CC2=O (configuration not stated) | -17.2% (inactive) | 
CCC(=NCCCO)c1c(O)n(-c2ccc(OC)cc2)c(=O)[nH]c1=O | 3.97% (inactive) | 
CCOC(=O)c1c(N)n(CCN2CCOCC2)c2nc3ccccc3nc12 | -6.44% (inactive) | 
Cc1ccc(S(=O)(=O)N(C)c2ccc(C(=O)NCC3(N(C)C)CCCCC3)cc2)cc1 | -16.2% (inactive) | 
O=C(CN1CCCCC1)Nc1ccc(Br)cc1C(=O)c1ccccc1Cl | -26.2% (inactive) | 
O=C1NC(=O)C(CCOc2ccccc2)(CCc2ccccc2)C(=O)N1 | -7.38% (inactive) | 
Cc1ccc(OC(=O)N(C)C[C@@H]2OCc3cnnn3CCCC(=O)N([C@H](C)CO)C[C@@H]2C)cc1 | 1.63% (inactive) | 
COc1ccc(Cn2c(O)c(/C=C3/C=CC=N3)c(=O)[nH]c2=O)cc1 |  | 20.6 µM (active)
CC1(C)OC[C@@H](COC(=O)CCc2ccc(OC[C@@H](O)CNCCNC(=O)N3CCOCC3)cc2)O1 | 4.8% (inactive) | 
CCOCCCNC(=O)c1c(NC(=O)c2nc(SC)ncc2Cl)sc2c1CCCC2 |  | 6.51 µM (active)
